Results taken from PubChem BioAssay AID620 (Sanford-Burnham Center for Chemical Genomics, 2007).
In all, about 87,000 compounds went through this assay and about 360 (0.41%) were called active. The list comes from a sample in which actives are over-represented; it also holds similar structures and randomly drawn compounds. Unmarked numbers belong to inactive results. No stated cut-off is given here; in the data, active means cytotoxicity above about 50%; inactive means the rest.

assay: cytotoxicity in HT1080 fibrosarcoma cells, cell-based, fluorescence readout (AID 620); details: HT1080 viability, at 10 µM, active compounds read high;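 further: cells exposed to compound overnight then 4 h with Alamar Blue; 0% = vehicle DMSO and 100% = killing control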

Compound | cytotoxicity
CC(=O)N1CCc2cc(C(=O)CN3CCCCC3)ccc21 | -6.3%
Cc1cccc2cc(C#N)c(SCC(=O)N3CC(=O)Nc4ccccc43)nc12 | 62.5% (active)
C=CCN=C(NC#N)SCCc1ccccc1 | -4.6%
O=C(CCl)Nc1cccc(-c2cnc3ccccc3n2)c1 | 98.8% (active)
CC(=O)Nc1ccc(-c2cc(NC(C)=O)n(-c3ccccc3)n2)cc1 | -2.5%
Cn1ncc(N=Cc2ccc([N+](=O)[O-])cc2)c1C(=O)N1CCOCC1 | -3.9%
O=C1CN(C(=O)c2ccccc2)c2ccccc2N1 | 1.9%
COc1ccc(C(=O)Oc2ccc(/C=N/O)cc2)cc1 | 2.6%
CCOC(=O)C1=C(N)n2c(s/c(=C\c3ccco3)c2=O)=C(C(=O)OCC)C1c1ccco1 (centres undefined) | 36.1%
COc1ccc(-n2nnnc2-c2ccccc2)cc1 | 58.8% (active)
COc1cccc2sc(Nc3nnc(-c4ccccc4Cl)o3)nc12 | -3.2%
O=C(N1CCOCC1)N1CCN(c2ccccn2)CC1 | 6.2%
O=C(NC1CCN(C(=O)N2c3ccccc3Sc3ccccc32)CC1)c1ccco1 | 3.2%
CN(C)CCCNC(CC(=O)Nc1ccc(Cl)cc1)C(=O)O (centres undefined) | -0.1%
O=C(Cn1nnc(-c2ccccc2NC(=O)c2cccs2)n1)Nc1ccccc1 | 0.3%
Cc1c(C(=O)OC2CCCC2)[nH]c2c1C(=O)CC(c1ccco1)C2 (centres undefined) | 64.9% (active)
CC(C)(C)c1cc(NCCCn2ccnc2)n2ncc(-c3ccc(Cl)cc3)c2n1 | -4.9%
COc1ccccc1N1CCN(C(=O)C2CCN(S(=O)(=O)c3ccccc3)CC2)CC1 | -0.7%
CC(C)Sc1nc(-c2ccccc2)cc(=O)[nH]1 | 16.9%
CCOc1cc(C(c2c(C)[nH][nH]c2=O)c2c(C)[nH][nH]c2=O)ccc1OS(=O)(=O)c1ccc(C)cc1 | -4.6%
Cc1cc(C)cc(C(=O)N2CC(=O)Nc3ccccc32)c1 | 63.6% (active)
COc1ccccc1-c1nnc(Nc2nc3c(OC)cccc3s2)o1 | 51.8% (active)

Compound | cytotoxicity
CCOc1ccc(NC(=O)c2cnccn2)cc1 | -17%
COc1ccc(CCNc2c(C)c(C)nc3ncnn23)cc1 | 17.9%
COc1cc(NS(=O)(=O)c2cc(C)ccc2OC)c(OC)cc1Cl | -2.6%
Cc1ccc(-c2cc(NC(=O)CCl)n(-c3ccccc3)n2)cc1 | 60.4% (active)
COc1ccc(C(N)=O)cc1N | 2.5%
CC(C)COc1ccc(CNC(=S)N/N=C/c2ccc([N+](=O)[O-])cc2)cc1 | -12.7%
CCc1cc2c(=O)n(Cc3ccco3)c(SCC(=O)N3CCCc4ccccc43)nc2s1 | -1.5%
CCOC(=O)Cn1c(=O)oc2cc(S(=O)(=O)N3CCN(c4ccccn4)CC3)ccc21 | -4.7%
CCOc1cc(S(=O)(=O)N2CC=C(c3ccc(F)cc3)CC2)c(OCC)cc1-n1cnnn1 | 52.5% (active)
CS(=O)(=O)N(CC(=O)N1CCCCC1)c1sc2c(c1C#N)CCCC2 | 15.6%
O=C(O)c1cccc(CN2C(=O)CSC2=O)c1 | 3.1%
CCOc1ccccc1C1CC(=O)Nc2cc3c(cc21)OCO3 (centres undefined) | 67.2% (active)
Cc1occc1-c1nnc(SCC(=O)c2ccc(F)cc2)n1Cc1ccco1 | -0.9%
CSc1nc(-c2ccccc2)nc2[nH]ccc(=O)c12 | 8.6%
O=S(=O)(Nc1nnc(-c2ccccc2)s1)c1ccc(Cl)cc1 | 5.7%
Cc1ncc(S(=O)(=O)c2ccc(Cl)cc2)c(-c2ccccc2)n1 | 18.2%
NC(=O)c1ccccc1OCC(=O)NS(=O)(=O)c1ccc(Cl)cc1 | -12.8%
CCOC(=O)C1=C(N)n2c(s/c(=C/c3ccccc3)c2=O)=C(C(=O)OCC)C1c1ccccc1 (centres undefined) | -1.6%
COc1ccccc1-c1cc(C(F)(F)F)nc(S(=O)(=O)CCCC(=O)O)n1 | -3.7%
CC(=O)c1cccc(NC(=O)c2cc3ccccn3n2)c1 | 6.1%
Cc1ccc(Oc2cc(-n3nc(C)cc3C)ncn2)cc1 | -3.6%
C=CCOn1c(C)c(C(C)=O)c2c3nonc3ccc21 | 2.2%

Compound | cytotoxicity
CCOC(=O)c1[nH]c(C)c(C(=O)Nc2ccccc2F)c1C | 44.7%
Cc1cccc2cc(C#N)c(SCC(=O)N3CCC(C)CC3)nc12 | -4.3%
COc1cc(CNc2ccccc2SC)cc(OC)c1OC | -30.4%
Cc1cc(F)c(F)c(C(=O)N2CCN(C)CC2)c1Cl | 6.8%
Cc1c(C(=O)NC2CCCCC2)oc2c1C(=O)CC(C)(C)C2 | -3.7%
CCOC(=O)CSc1nc2c(c(=O)[nH]c(=O)n2C)n1C/C=C(/C)Cl | 12%
COc1ccc(S(=O)(=O)Nc2cc3c4c(oc3c3ccccc23)CC(C)(C)CC4=O)cc1 | -13.5%
CCOC(=O)c1sc(Nc2ccccc2)nc1C | 15%
CCn1c(SCC(=O)O)nnc1C1CCCCC1 | 3.3%
CC(C)CC(NC(=O)C1CCC(C)CC1)C(=O)NCc1ccccn1 (centres undefined) | 23.1%
CCOC(=O)c1c(C)sc2c1N(C(C)=O)c1cc(Cl)ccc1S2 | 17.6%
CCC(C)NS(=O)(=O)c1ccc(-c2csnn2)s1 (centres undefined) | -2.6%
Cc1cc(N)n(-c2ncnc3scc(-c4ccc(Cl)cc4)c23)n1 | 7.2%
COc1ccc(C(c2nnnn2C2CCCC2)N2CCN(C3CCCC3)CC2)cc1OC (centres undefined) | -1.8%
O=C(CSc1nnc(-c2cccs2)n1Cc1ccco1)Nc1ccc2c(c1)OCO2 | 1.2%
Cn1c(=N)n(CC(O)c2ccco2)c2ccccc21 (centres undefined) | -14.7%
c1cc2c(cc1C1CCCCC1)c1c3n2CCCNC3CCC1 (centres undefined) | 69.7% (active)
CCC1=Nc2cc(C(=O)NCCCOC(C)C)ccc2Sc2ccccc21 | 39.6%
Cn1c(=O)[nH]c2sc3c(c2c1=O)CC(C)(C)OC3 | 27.1%
COc1ccc(C2=Nn3c(nnc3-c3ccc(OC)cc3)SC2)cc1 | 62.4% (active)
